Test results reported in PubChem BioAssay (NCI).
Compounds without any hit were thinned out: in the full panel of roughly 83,000, 20% have a hit.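 Testing used 96-well plates and a 48-hour single-concentration exposure. Example: -40 means 40% of the starting cells died.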 Active and inactive are the calls of the source. The calls were made as follows: active = growth percent below 10; inactive = the rest.

Columns and labels:
Experiment in all cases: NCI-60 one-dose screen, 48 h (100 = growth as untreated, 0 = no growth, -100 = all killed)
Conditions in all cases: 10 µM
SR leukemia = system: SR leukemia
RPMI-8226 leukemia = system: RPMI-8226 leukemia
OVCAR-8 ovarian = system: OVCAR-8 ovarian
OVCAR-5 ovarian = system: OVCAR-5 ovarian
OVCAR-4 ovarian = system: OVCAR-4 ovarian
SK-OV-3 ovarian = system: SK-OV-3 ovarian
IGROV1 ovarian = system: IGROV1 ovarian
OVCAR-3 ovarian = system: OVCAR-3 ovarian
HS 578T breast = system: HS 578T breast
NCI/ADR-RES ovarian = system: NCI/ADR-RES ovarian
T-47D breast = system: T-47D breast
BT-549 breast = system: BT-549 breast
MDA-MB-435 melanoma = system: MDA-MB-435 melanoma
SW-620 colon = system: SW-620 colon
MCF7 breast = system: MCF7 breast
HCT-116 colon = system: HCT-116 colon
HCC-2998 colon = system: HCC-2998 colon
KM12 colon = system: KM12 colon

Measured: growth

Nc1ccc(/C=N/Nc2ccnc3c(O)cccc23)c2cccnc12
active: SR leukemia 2.19% | SW-620 colon 7.41% | HCT-116 colon -0.0751%
inactive: RPMI-8226 leukemia 31.8% | OVCAR-8 ovarian 14.4% | OVCAR-5 ovarian 107% | OVCAR-4 ovarian 30.5% | SK-OV-3 ovarian 85.7% | IGROV1 ovarian 60.2% | OVCAR-3 ovarian 20% | HS 578T breast 63.9% | NCI/ADR-RES ovarian 30.6% | T-47D breast 98.3% | BT-549 breast 80.2% | MDA-MB-435 melanoma 46.8% | MCF7 breast 31.7% | HCC-2998 colon 60.8% | KM12 colon 43.3%

Brc1ccc2c(c1)-c1ccccc1C1=NCCN12
inactive: IGROV1 ovarian 27.1% | HS 578T breast 37% | BT-549 breast 11% | HCC-2998 colon 13.5% | KM12 colon 10.9%
active: SR leukemia -0.353% | RPMI-8226 leukemia 1.99% | OVCAR-8 ovarian -11.3% | OVCAR-5 ovarian -8.25% | OVCAR-4 ovarian 0.91% | SK-OV-3 ovarian -3.44% | OVCAR-3 ovarian -32.7% | NCI/ADR-RES ovarian -18% | T-47D breast -0.518% | MDA-MB-435 melanoma 1.68% | SW-620 colon -34.3% | MCF7 breast -5.53% | HCT-116 colon -12.6%

CC(C)c1cc(N=O)cc(C(C)C)c1O
inactive: SR leukemia 106% | RPMI-8226 leukemia 93.5% | OVCAR-8 ovarian 103% | OVCAR-5 ovarian 97.2% | OVCAR-4 ovarian 104% | SK-OV-3 ovarian 109% | IGROV1 ovarian 121% | OVCAR-3 ovarian 110% | HS 578T breast 107% | NCI/ADR-RES ovarian 99.8% | T-47D breast 108% | BT-549 breast 111% | MDA-MB-435 melanoma 109% | SW-620 colon 100% | MCF7 breast 103% | HCT-116 colon 110% | HCC-2998 colon 104% | KM12 colon 111%

Nc1cc(-c2ccncc2)c[nH]c1=O
inactive: SR leukemia 74.3% | RPMI-8226 leukemia 109% | OVCAR-8 ovarian 100% | OVCAR-5 ovarian 98.8% | OVCAR-4 ovarian 106% | SK-OV-3 ovarian 120% | IGROV1 ovarian 108% | OVCAR-3 ovarian 107% | HS 578T breast 110% | NCI/ADR-RES ovarian 104% | T-47D breast 114% | BT-549 breast 93.5% | MDA-MB-435 melanoma 115% | SW-620 colon 110% | MCF7 breast 91% | HCT-116 colon 97.1% | HCC-2998 colon 116% | KM12 colon 104%

c1ccc2c(c1)Cc1ccccc1N2CCN1CCCCC1
inactive: SR leukemia 94.1% | RPMI-8226 leukemia 87.2% | OVCAR-8 ovarian 91.2% | OVCAR-5 ovarian 96.6% | OVCAR-4 ovarian 95.2% | SK-OV-3 ovarian 88.8% | IGROV1 ovarian 83.5% | OVCAR-3 ovarian 108% | HS 578T breast 113% | NCI/ADR-RES ovarian 88.5% | T-47D breast 90.3% | BT-549 breast 86.3% | MDA-MB-435 melanoma 106% | SW-620 colon 89.1% | MCF7 breast 89.4% | HCT-116 colon 56.8% | HCC-2998 colon 86% | KM12 colon 95.3%

O=C(O)COc1c(Cl)cc([N+](=O)[O-])cc1Cl
inactive: SR leukemia 82.3% | RPMI-8226 leukemia 101% | OVCAR-8 ovarian 99.3% | OVCAR-5 ovarian 95.7% | OVCAR-4 ovarian 108% | SK-OV-3 ovarian 92.3% | IGROV1 ovarian 93.6% | OVCAR-3 ovarian 113% | HS 578T breast 105% | NCI/ADR-RES ovarian 108% | T-47D breast 108% | BT-549 breast 90% | MDA-MB-435 melanoma 105% | SW-620 colon 110% | MCF7 breast 94.7% | HCT-116 colon 83.4% | HCC-2998 colon 101% | KM12 colon 98.1%

CC(=O)N[C@H](C(=O)N[C@@H](CCCNC(=N)N)C(=O)N[C@@H](CCCCN)C(=O)N[C@@H](CCCNC(=N)N)C(=O)N[C@]1(C)CCCCCC/C=C\CCC[C@@](C)(C(=O)N[C@@H](CCCNC(=N)N)C(=O)N[C@@H](CCC(=O)O)C(=O)N[C@@H](CC(C)C)C(=O)N[C@H](C(=O)N[C@@H](CCC(=O)O)C(N)=O)C(C)C)NC(=O)[C@H](CCC(N)=O)NC(=O)[C@H](CC(C)C)NC(=O)[C@H](CC(C)C)NC(=O)[C@H](CCCNC(=N)N)NC(=O)[C@H](CCCNC(=N)N)NC(=O)[C@H](CC(C)C)NC1=O)C(C)C
inactive: SR leukemia 15.4% | RPMI-8226 leukemia 20.9% | OVCAR-5 ovarian 38.3% | OVCAR-4 ovarian 39.6% | SK-OV-3 ovarian 53.1% | IGROV1 ovarian 58.8% | SW-620 colon 25.9% | HCT-116 colon 11.6% | HCC-2998 colon 24.8%
active: OVCAR-8 ovarian -15.5% | OVCAR-3 ovarian -38.9% | HS 578T breast -33.9% | NCI/ADR-RES ovarian 7.03% | T-47D breast -35.7% | BT-549 breast -46% | MDA-MB-435 melanoma 7.66% | MCF7 breast -41.7% | KM12 colon -16.9%

COc1ccc(C(=O)N2C=Cc3ccccc3C2C#N)cc1 (stereo unspecified)
inactive: SR leukemia 88.8% | RPMI-8226 leukemia 94.9% | OVCAR-8 ovarian 100% | OVCAR-5 ovarian 102% | OVCAR-4 ovarian 102% | SK-OV-3 ovarian 97.5% | IGROV1 ovarian 114% | OVCAR-3 ovarian 105% | HS 578T breast 96.9% | NCI/ADR-RES ovarian 95.6% | T-47D breast 90.8% | BT-549 breast 103% | MDA-MB-435 melanoma 72.3% | SW-620 colon 99% | MCF7 breast 96.4% | HCT-116 colon 115% | HCC-2998 colon 103% | KM12 colon 89.6%

Cc1noc(C)c1CSc1ccccc1C(=O)N1CCN(c2cccc(C(F)(F)F)c2)CC1
inactive: SR leukemia 39% | RPMI-8226 leukemia 54.3% | OVCAR-8 ovarian 94.2% | OVCAR-5 ovarian 88.1% | OVCAR-4 ovarian 67% | SK-OV-3 ovarian 75.3% | IGROV1 ovarian 83.7% | OVCAR-3 ovarian 82.1% | HS 578T breast 90.4% | NCI/ADR-RES ovarian 72.3% | T-47D breast 49.2% | BT-549 breast 61% | MDA-MB-435 melanoma 82.6% | SW-620 colon 86.5% | MCF7 breast 79.4% | HCT-116 colon 55.3% | HCC-2998 colon 93.6% | KM12 colon 79.2%

COc1ccc(/C=C/C(=O)C(=O)/C=C/c2ccc(OC)c(OC)c2)cc1OC
active: SR leukemia 4.78% | RPMI-8226 leukemia 3.5% | OVCAR-3 ovarian 3.9% | SW-620 colon 4.43% | MCF7 breast 4.02% | HCT-116 colon -74.8% | KM12 colon -4.31%
inactive: OVCAR-8 ovarian 19.5% | OVCAR-5 ovarian 60.5% | OVCAR-4 ovarian 61.9% | SK-OV-3 ovarian 97.8% | IGROV1 ovarian 10.1% | HS 578T breast 31.5% | NCI/ADR-RES ovarian 71.7% | T-47D breast 35.8% | BT-549 breast 14.8% | MDA-MB-435 melanoma 12.2% | HCC-2998 colon 21.9%

CCC(c1ccc(OC)cc1)C(CC)c1ccc(O)c(CN2CCN(C)CC2)c1 (stereo unspecified)
active: SR leukemia 4.26% | RPMI-8226 leukemia -21.6% | HCC-2998 colon -1.52%
inactive: OVCAR-8 ovarian 67% | OVCAR-5 ovarian 80.4% | OVCAR-4 ovarian 60.2% | SK-OV-3 ovarian 78.7% | IGROV1 ovarian 68.5% | OVCAR-3 ovarian 79.8% | HS 578T breast 61.4% | NCI/ADR-RES ovarian 60.3% | T-47D breast 39.1% | BT-549 breast 76.9% | MDA-MB-435 melanoma 33.5% | SW-620 colon 16.6% | MCF7 breast 50.9% | HCT-116 colon 29.1% | KM12 colon 53.9%

N#Cc1c(N)nc(-c2cc(F)cc(C(F)(F)F)c2)nc1-c1ccccc1F
inactive: SR leukemia 23.6% | RPMI-8226 leukemia 70.9% | OVCAR-8 ovarian 35.8% | OVCAR-5 ovarian 61.1% | SK-OV-3 ovarian 46.6% | IGROV1 ovarian 38.6% | OVCAR-3 ovarian 37.5% | HS 578T breast 18.4% | NCI/ADR-RES ovarian 49.3% | T-47D breast 49% | BT-549 breast 58.9% | MDA-MB-435 melanoma 85.7% | SW-620 colon 63.4% | MCF7 breast 73.6% | HCT-116 colon 26.2% | HCC-2998 colon 75.6% | KM12 colon 79.7%
active: OVCAR-4 ovarian 5.1%

O=S(=O)(O)c1cccc(Nc2ccc3ccccc3c2)c1
inactive: SR leukemia 92% | RPMI-8226 leukemia 95.5% | OVCAR-8 ovarian 92.4% | OVCAR-5 ovarian 106% | OVCAR-4 ovarian 99% | SK-OV-3 ovarian 87.9% | IGROV1 ovarian 84.4% | OVCAR-3 ovarian 97.5% | HS 578T breast 96.6% | NCI/ADR-RES ovarian 97.4% | T-47D breast 89.9% | BT-549 breast 98.4% | MDA-MB-435 melanoma 106% | SW-620 colon 93.2% | MCF7 breast 99.5% | HCT-116 colon 90.5% | HCC-2998 colon 104% | KM12 colon 90.6%

CN1CCN(C2=Nc3ccccc3Oc3ccc(Cl)cc32)CC1
inactive: SR leukemia 76.9% | RPMI-8226 leukemia 99.5% | OVCAR-8 ovarian 107% | OVCAR-5 ovarian 96.1% | OVCAR-4 ovarian 84.3% | SK-OV-3 ovarian 117% | IGROV1 ovarian 97.2% | OVCAR-3 ovarian 104% | HS 578T breast 104% | NCI/ADR-RES ovarian 98% | T-47D breast 81.3% | BT-549 breast 111% | MDA-MB-435 melanoma 96.9% | SW-620 colon 96.2% | MCF7 breast 97.4% | HCT-116 colon 92.4% | HCC-2998 colon 116% | KM12 colon 102%

Cc1ccccc1N1C(=O)c2cc(S(N)(=O)=O)c(Cl)cc2NC1C (stereo unspecified)
inactive: SR leukemia 87.1% | RPMI-8226 leukemia 106% | OVCAR-8 ovarian 108% | OVCAR-5 ovarian 108% | OVCAR-4 ovarian 111% | SK-OV-3 ovarian 128% | IGROV1 ovarian 111% | OVCAR-3 ovarian 109% | HS 578T breast 111% | NCI/ADR-RES ovarian 103% | T-47D breast 104% | BT-549 breast 96.6% | MDA-MB-435 melanoma 112% | SW-620 colon 108% | MCF7 breast 94.2% | HCT-116 colon 102% | HCC-2998 colon 107% | KM12 colon 108%

NC(=O)c1cccc(-n2ccc3cc(NC(=O)Nc4ccc(Cl)c(C(F)(F)F)c4)ccc32)n1
inactive: SR leukemia 91.1% | RPMI-8226 leukemia 70.5% | OVCAR-8 ovarian 72.1% | OVCAR-5 ovarian 93.1% | OVCAR-4 ovarian 77.6% | SK-OV-3 ovarian 94.8% | IGROV1 ovarian 74.5% | OVCAR-3 ovarian 94.7% | HS 578T breast 46.5% | NCI/ADR-RES ovarian 82% | T-47D breast 68.5% | BT-549 breast 69.8% | MDA-MB-435 melanoma 74.9% | SW-620 colon 111% | MCF7 breast 43.8% | HCT-116 colon 67% | HCC-2998 colon 96.3% | KM12 colon 64.4%

COc1cc(C(=O)N2CCN(c3cc4c(cc3F)c(=O)c(C(=O)NO)cn4C3CC3)CC2)cc(OC)c1OC
inactive: SR leukemia 95% | RPMI-8226 leukemia 85.2% | OVCAR-8 ovarian 106% | OVCAR-5 ovarian 98.1% | OVCAR-4 ovarian 101% | SK-OV-3 ovarian 103% | IGROV1 ovarian 110% | OVCAR-3 ovarian 108% | HS 578T breast 105% | NCI/ADR-RES ovarian 100% | T-47D breast 82.7% | BT-549 breast 105% | MDA-MB-435 melanoma 105% | SW-620 colon 99% | MCF7 breast 99% | HCT-116 colon 105% | HCC-2998 colon 110% | KM12 colon 104%
